# Shown are actives, neighbours in structure and some others; about 1% of the full set was active somewhere.
# Sa ugtP lethal: growth inhibition of ugtP-null S. aureus, primary screen, RN4220 ugtP deletion, OD600 | 16 h | growth inhibition, % (test concentration not listed) | AID 1259309, 2017 | hit rate 0.54% among 330,000; in the data active = growth inhibition above about 68%;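 also: plate controls were untreated wells for no effect and antibiotic for full effect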
# RN4220 kill: growth inhibition of S. aureus RN4220, primary screen, OD600; 16 h; inhibition, % (concentration not given with the values); hit rate 0.33% among 330,000; AID 1259311, 2017; in the data active = inhibition above about 85%;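 also: plate controls were untreated cells for no effect and reference antibiotic for full effect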
# PriA SSB inh: inhibitors of Klebsiella pneumoniae PriA binding to SSB C-terminal tail, primary screen, biochemical, AlphaScreen; hit rate 0.6% among 430,000; AlphaScreen SSBct-PriA binding, biotinylated peptide; AID 1272365, 2023; inhibition, % at 33 µM; in the data active = inhibition mostly above about 37%, no sharp cut-off; inactive = mostly below about 20%;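 also: plate controls were negative control peptide for no effect and reference peptide for full effect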
# Numbers without * were called inactive; . = no result given; ! = a repeat was not active.
SMILES,Sa ugtP lethal,RN4220 kill,PriA SSB inh
Cc1ccccc1NC(=NS(=O)(=O)c1ccccc1)c1ccc(F)cc1,.,.,-7.7
COc1ccc(-n2c(Cc3cccn3C)nnc2SCC(=O)Nc2ccc3c(c2)OCO3)cc1,6.3,-1.6,11.3
O=C(c1cc(-n2cccc2)ccn1)N1CCN(C/C=C/c2ccccc2)CC1,.,.,-10.0
Cc1[nH][nH]c(=O)c1C(c1c(C)[nH][nH]c1=O)c1cn(Cc2ccc(F)cc2)c2ccccc12,36.1,31.3,20.2
COc1cc(NC(=O)c2cc3ccccc3cc2O)c(OC)cc1Cl,4.0,-2.4,-8.8
Cc1cc(C)c2sc(N(CCCN(C)C)C(=O)c3ccc(S(=O)(=O)N4CCc5ccccc5C4)cc3)nc2c1,.,.,-10.0
O=[N+]([O-])c1ccc(N2CCCC2)c2ncccc12,3.3,6.4,-6.3
CN(C)c1ccc2c(c1)C(=NO)c1ccccc1-2,.,.,53.4*
CN1C(=CC=NNC(=O)c2ccc(O)cc2)C(C)(C)c2ccccc21,13.0,0.4,.
Oc1ccc(-c2nnc(-c3ccccc3)c(-c3ccccc3)n2)cc1,-0.8,4.6,.
Cc1ccsc1[C@@H](O)CNC(=O)Cc1c(C)noc1C,.,.,1.0
O=C(Nc1cccc(N2CCCCC2=O)c1)Oc1ccccc1,.,.,4.0
O=[N+]([O-])c1cc2c(cc1C=Nc1ccccc1)OCO2,.,.,19.2
O=C1NC(=S)/C(=C\c2ccc(-c3ccccc3Cl)o2)S1,95.2*,97.1*,6.8
O=S(=O)(Cc1ccco1)C1CCN(S(=O)(=O)CCCOc2ccccc2)CC1,.,.,87.0*
Cc1cc2cc(CNC(=O)c3ccc4c(c3)OCO4)ccc2n1C,-3.7,6.0,39.0*!
CCOc1ccc(-c2noc(Cn3nc(-c4ccc(F)cc4)ccc3=O)n2)cc1OC,.,.,3.0
COc1ncc(NC(=O)c2cccc(OC)c2OC)cn1,.,.,-11.0
COc1ccc(C)cc1Nc1n[n+](-c2ccccc2)c(-c2c(Cl)cccc2Cl)s1,.,.,38.8*
COc1ccc(OC)c2sc(N(CCN3CCOCC3)C(=O)c3ccc4c(c3)CCCC4)nc12,.,.,41.0*
Cc1ncn(CC(=O)NC2CCN(c3nccs3)CC2)c(=O)c1C,.,.,3.0
CCCCOCCCn1c(NS(=O)(=O)c2ccc(Cl)cc2)c(S(=O)(=O)c2ccc(C)cc2)c2nc3ccccc3nc21,.,.,55.8*
CCCCC(=O)Nc1nc(-c2ccccn2)cs1,.,.,50.0*
CN(C)S(=O)(=O)c1cccc(NC(=O)CSc2cccc3cccnc23)c1,13.4,1.4,65.1*
C[C@H]1[C@H](C)CC[C@]2(C(=O)O)CC[C@]3(C)C(=CC[C@@H]4[C@@]5(C)CC[C@H](O)C(C)(C)[C@@H]5CC[C@]43C)[C@H]12,.,.,-6.3
SMILES,Sa ugtP lethal,RN4220 kill,PriA SSB inh
CCCN1CCCc2cc(CCNC(=O)C(=O)Nc3ccc(OCC)cc3)ccc21,.,.,20.0
Cc1nc(-c2nnc(NC(=O)c3cccc(Br)c3)o2)cs1,.,.,11.0
CCN1CCCc2cc(CCNC(=O)C(=O)NCCN3CCOCC3)ccc21,.,.,48.0
Cc1ccc(C)c2sc(N(CCCn3ccnc3)C(=O)Cc3ccc(F)cc3)nc12,.,.,33.0*
O=C(NCC#CCOc1cccc(C(F)(F)F)c1)Nc1cccs1,.,.,10.0
COc1ccc(C)cc1NC(=O)C(=O)NCC(=O)N1CCOC(c2ccccc2)C1 (stereo not drawn),.,.,-12.0
O=c1[nH]c(=O)n([C@H]2C[C@H](O)[C@@H](CO)O2)cc1I,.,.,-2.7
COc1ccc(C)c2sc(N(CCN(C)C)C(=O)CCOc3ccccc3)nc12,.,.,15.0
O=C(COc1ccc(Cl)cc1)Nc1ccc2c(c1)N(C(=O)C1CCCO1)CC2 (stereo not drawn),.,.,-13.0
C1CC1c1noc(C2CNC2)n1,.,.,-9.0
COc1ccccc1NC(=O)c1cc2cc(Br)ccc2cc1O,100.0*,99.5*,-15.5
O=C(Cc1ccc(F)cc1)N1CCN(c2nc3c(Cl)cccc3s2)CC1,.,.,-8.0
Cn1cccc1C(=O)Nc1nc(-c2ccccn2)cs1,3.1,8.1,85.0*
Cc1cc(C)c2nc(C)cc(NC(=O)c3ccc(S(=O)(=O)N4CCCC4)cc3)c2c1,.,.,5.0
COc1cccc(N2CCN(C(=O)c3ccc(CS(=O)Cc4ccc(Cl)cc4)o3)CC2)c1 (stereo not drawn),91.9*,-6.8,17.3
O=[N+]([O-])c1ccc(C[n+]2cccc3ccccc32)cc1,0.1,0.7,3.8
COc1ccc(-c2cn3c(CCC(=O)Nc4ccc5c(c4)OCO5)csc3n2)cc1,.,.,38.0*
Cc1cc(NC(=O)Cn2c3ccccc3c3nc4ccccc4nc32)no1,.,.,5.0
COc1ccc(-c2csc(N(Cc3ccco3)C(=O)c3cccs3)n2)cc1,15.6,-6.2,-6.3
c1ccc(-n2c(SCc3ccncc3)nnc2-c2ccco2)cc1,9.2,-0.6,-6.6
CC(C)(C)NC(=O)CSc1cccc2cccnc12,.,.,41.3
COc1cc(Nc2ccc(NC(=O)Nc3cccc(C)c3)cc2)nc(C)n1,.,.,5.0
O=C(Cn1cc(S(=O)(=O)Cc2ccccc2F)c2ccccc21)NC1CCCC1,.,.,-3.0
COC(=O)c1ccccc1NC(=O)N1c2ccccc2Sc2ccccc21,94.2*,-7.7,-19.7
CCOC(=O)c1cccc(Nc2c(C(=O)N3CCSCC3)cnc3ccccc23)c1,.,.,-15.0
SMILES,Sa ugtP lethal,RN4220 kill,PriA SSB inh
O=C(NCc1ccc([C@H](O)c2ccccc2)s1)C1c2ccccc2Oc2ccccc21,.,.,-14.0
Cc1ccc(S(=O)(=O)N2CCOCC2)cc1C(=O)Nc1nc(-c2ccccn2)cs1,10.7,6.0,31.0
O=C(CSC1=Nc2cccnc2Nc2ccccc21)Nc1ccc(F)cc1F,.,.,41.0*
CCOC(=O)c1ccc(NC(=O)CSc2nnc(CNC(=O)c3cccs3)n2-c2cccc(C)c2)cc1,.,.,10.0
N=C(N)Sc1c(-c2ccccc2)[nH]c2ccccc12,.,.,37.0*
Cc1ccc(-n2ccnc2N2CCN(C(=O)c3cc(=O)c4ccccc4o3)CC2)cc1,.,.,-8.0
O=C(c1ccc(CS(=O)Cc2ccc(Cl)cc2)o1)N1CCN(c2ccccc2)CC1 (stereo not drawn),93.8*,-5.6,-0.1
Cc1ccnc(SCC(=O)c2ccc([N+](=O)[O-])cc2)n1,5.7,7.1,-4.5
O=C(c1ccccc1)c1c2c(cc3sc4ccccc4[n+]13)-c1cccc3cccc-2c13,100.3*,100.4*,28.4
CCc1cccc2sc(N(CCN(C)C)C(=O)c3cccc(SC)c3)nc12,.,.,42.0*
CN(C)c1cccc(C(=O)N2CCCC[C@H](c3ccc(F)cc3)C2)c1,.,.,57.0*
O=C(Nc1nnc(-c2ccco2)o1)c1ccc(Cl)cc1,23.3,0.8,-1.4
CCCCCOc1ccc(C(=O)Nc2nc3ccc(S(N)(=O)=O)cc3s2)cc1,.,.,-4.0
COc1ccccc1NC(=O)CN1C(=O)C(c2ccc(F)cc2)=NC12CCCCCC2,.,.,-16.0
COc1ncc(NC(=O)c2cccc(Cl)c2)c(N2CCOCC2)n1,.,.,-15.0
CC(=O)c1cccc(NC(=O)CSc2cccc3cccnc23)c1,.,.,116.0*
